This is part of a sample that, as a whole, favours compounds with a hit. Of some 79,000 tested, about 15% had one in any assay. The source made the active and inactive calls. Rule as the data show it: active = growth inhibition above about 70%; inactive = the rest.
What was measured:
[1] = NCI Yeast Anticancer Drug Screen. Data for the rad50 strain (AID 155);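 also: 0% = growth of vehicle-only cultures of the same strain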; details: S. cerevisiae rad50 strain growth inhibition, active compounds read high
Procedure, shortened: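 Relative growth inhibition (compound vs vehicle) was measured in yeast with a defined repair-gene alteration.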

[2] = NCI Yeast Anticancer Drug Screen. Data for the mec2-1 strain (AID 157); details: S. cerevisiae mec2-1 strain, active compounds read high
Procedure, shortened: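 Strain: mec2-1 (DNA repair/cell cycle alteration). Compound exposure, then growth measured; inhibition expressed relative to vehicle.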

[3] = NCI Yeast Anticancer Drug Screen. Data for the sgs1 mgt1 strain (AID 161);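 also: 0% = growth of cultures given vehicle only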; details: S. cerevisiae sgs1 mgt1 strain, active compounds read high
Procedure, shortened: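 Mutant yeast exposed to compound; growth scored against vehicle-only wells.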

[4] = NCI Yeast Anticancer Drug Screen. Data for the cln2 rad14 strain (AID 165);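 also: 0% = growth equal to vehicle treated cultures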; details: S. cerevisiae cln2 rad14 strain, active compounds read high
Procedure, shortened: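 Compounds are applied to the cln2 rad14 yeast strain, and growth is then compared with that of vehicle-treated cultures to give inhibition.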

[5] = NCI Yeast Anticancer Drug Screen. Data for the bub3 strain (AID 167); details: S. cerevisiae bub3 mutant strain, active compounds read high
Procedure, shortened: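 Screening used yeast with an engineered genetic alteration affecting cell cycle control. Compound-exposed cultures were compared with vehicle cultures, and reduced growth was taken as inhibition.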

[6] = NCI Yeast Anticancer Drug Screen. Data for the mlh1 rad18 strain (AID 175); details: S. cerevisiae mlh1 rad18 strain growth inhibition, active compounds read high
Procedure, shortened: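 Read-out is yeast growth inhibition, calculated against vehicle-only controls. The compound was applied to a strain engineered with DNA damage repair alterations.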

[7] = at 5.0 µM (retest, dose inferred, filed as 0.5)
[8] = at 50.0 µM (retest, dose inferred, filed as 5.0)

Measured: growth inhibition

Nc1ccc(-c2nc3ccccc3s2)cc1I
active: [1]; [8] 71% | [1]; at 50.0 µM 84.3% | [2]; [8] 74% | [2]; at 50.0 µM 89.1% | [3]; [8] 88% | [3]; at 50.0 µM 87.3% | [4]; at 50.0 µM 86.2% | [5]; [8] 95% | [5]; at 50.0 µM 84.2% | [6]; [8] 77% | [6]; at 50.0 µM 84%
inactive: [1]; [7] 34% | [2]; [7] 20% | [3]; [7] 44% | [4]; [7] 50% | [4]; [8] 68% | [5]; [7] 53% | [6]; [7] 27%

C[P+](c1ccccc1)(c1ccc(Cl)cc1)c1ccc(Cl)cc1
inactive: [1]; [7] -26% | [1]; at 50.0 µM 50.6% | [2]; [7] -3% | [2]; [8] 28% | [2]; at 50.0 µM 28.7% | [3]; [7] 0% | [4]; [7] -3% | [4]; [8] 1% | [4]; at 50.0 µM -39.3% | [5]; [7] -1% | [5]; at 50.0 µM 69.5% | [6]; [7] 12% | [6]; [8] 59% | [6]; at 50.0 µM 46.9%
active: [1]; [8] 72% | [3]; [8] 81% | [3]; at 50.0 µM 71.9% | [5]; [8] 75%

CCCNC(=O)c1ccccc1
active: [4]; at 50.0 µM 70.8%
inactive: [1]; [7] -1% | [1]; [8] -5% | [1]; at 50.0 µM 4% | [2]; [7] 2% | [2]; [8] -2% | [2]; at 50.0 µM 13.2% | [3]; [7] 1% | [3]; [8] -5% | [3]; at 50.0 µM 2.85% | [4]; [7] -6% | [4]; [8] -2% | [5]; [7] -5% | [5]; [8] -9% | [5]; at 50.0 µM 22.7% | [6]; [7] -2% | [6]; [8] -5% | [6]; at 50.0 µM 7.6%

O=c1c2cccc3cccc(c4oc5c6cccc7cccc(c(=O)c5c14)c76)c32
active: [1]; [8] 92% | [1]; at 50.0 µM 95.5% | [2]; [8] 97% | [2]; at 50.0 µM 88.5% | [3]; [8] 97% | [3]; at 50.0 µM 97.2% | [4]; [8] 88% | [4]; at 50.0 µM 93.9% | [5]; [8] 94% | [5]; at 50.0 µM 96.3% | [6]; [8] 97% | [6]; at 50.0 µM 98.9%
inactive: [1]; [7] 16% | [2]; [7] 13% | [3]; [7] 15% | [4]; [7] 13% | [5]; [7] 37% | [6]; [7] 17%

BrC(Br)([P+](c1ccccc1)(c1ccccc1)c1ccccc1)[P+](c1ccccc1)(c1ccccc1)c1ccccc1
active: [1]; [8] 73% | [6]; [8] 74% | [6]; at 50.0 µM 78.2%
inactive: [1]; [7] 18% | [1]; at 50.0 µM 19.1% | [2]; [7] 9% | [2]; [8] 41% | [2]; at 50.0 µM 23.6% | [3]; [7] 4% | [3]; [8] 61% | [3]; at 50.0 µM 27.5% | [4]; [7] 4% | [4]; [8] 24% | [4]; at 50.0 µM 35.4% | [5]; [7] 4% | [5]; [8] 42% | [5]; at 50.0 µM 12.7% | [6]; [7] 15%

COc1cccc2c1C1c3ccccc3Sc3cccc(c31)O2 (stereo not given)
inactive: [1]; [7] 6% | [1]; [8] 3% | [1]; at 50.0 µM 5.2% | [2]; [7] 6% | [2]; [8] 3% | [2]; at 50.0 µM 18.3% | [3]; [7] 4% | [3]; [8] 3% | [3]; at 50.0 µM 19.6% | [4]; [7] 1% | [4]; [8] -21% | [4]; at 50.0 µM 40.2% | [5]; [7] -1% | [5]; [8] -2% | [5]; at 50.0 µM 43.9% | [6]; [7] 4% | [6]; [8] 1% | [6]; at 50.0 µM 21.1%

Nc1cc(F)c2c(c1F)C(=O)c1cc(F)ccc1-2
active: [1]; [8] 92% | [1]; at 50.0 µM 93.3% | [2]; [8] 70% | [3]; [8] 84% | [5]; [8] 72% | [6]; [8] 78% | [6]; at 50.0 µM 80.7%
inactive: [1]; [7] 15% | [2]; [7] 13% | [2]; at 50.0 µM 27.3% | [3]; [7] 2% | [3]; at 50.0 µM 55.4% | [4]; [7] 4% | [4]; [8] 41% | [4]; at 50.0 µM 26.5% | [5]; [7] 2% | [5]; at 50.0 µM 17.8% | [6]; [7] 5%

COc1ccc(N=N/N=c2\sc3cc(Cl)ccc3n2C)cc1
inactive: [1]; [7] 29% | [1]; [8] 57% | [1]; at 50.0 µM 36.9% | [2]; [7] 18% | [2]; [8] 43% | [2]; at 50.0 µM 6.15% | [3]; [7] 21% | [3]; [8] 42% | [3]; at 50.0 µM -30.4% | [4]; [7] 28% | [4]; [8] 56% | [4]; at 50.0 µM 30.4% | [5]; [7] 21% | [5]; [8] 62% | [5]; at 50.0 µM 5% | [6]; [7] 28% | [6]; [8] 63% | [6]; at 50.0 µM 38.2%

CCOC(=O)C(=O)Nc1nc2c(s1)C(=O)c1ccccc1C2=O
active: [1]; [8] 96% | [1]; at 50.0 µM 98.5% | [2]; [8] 98% | [2]; at 50.0 µM 95.8% | [3]; [8] 99% | [3]; at 50.0 µM 96.9% | [4]; [8] 89% | [4]; at 50.0 µM 90% | [5]; [8] 96% | [5]; at 50.0 µM 98.5% | [6]; [8] 94% | [6]; at 50.0 µM 96.3%
inactive: [1]; [7] 14% | [2]; [7] 18% | [3]; [7] 14% | [4]; [7] -3% | [5]; [7] 46% | [6]; [7] 17%

Oc1c(C(O)(c2ccccc2)c2ccc3ccccc3c2O)ccc2ccccc12
inactive: [1]; [7] 17% | [2]; [7] 3% | [3]; [7] 13% | [4]; [7] 9% | [5]; [7] 21% | [6]; [7] 9%
active: [1]; [8] 81% | [1]; at 50.0 µM 84.8% | [2]; [8] 81% | [2]; at 50.0 µM 84.4% | [3]; [8] 76% | [3]; at 50.0 µM 79.4% | [4]; [8] 96% | [4]; at 50.0 µM 82.5% | [5]; [8] 95% | [5]; at 50.0 µM 89.2% | [6]; [8] 85% | [6]; at 50.0 µM 86.9%
